Drawing on PubChem BioAssay (EPA / NIEHS), this text covers outcome and AC50 for six compounds.

What all share (conditions): mRNA level, 48 h; actives raise or lower the signal
Read-out in experiment [1]: Cyclin D1 (CCND1), CCND1 (gene 595)
The experiment can be described thus: LTEA_HepaRG_CCND1: Life Technologies and Expression Analysis (LTEA) Assay for Cyclin D1 (CCND1) using HepaRG (AID 2283451). The gist of the method:
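Expression of CCND1 was quantified by qRT-PCR on Fluidigm arrays using ACTB, GAPDH and POLR2A as reference genes. HepaRG cultures, plated 48 h beforehand, were dosed for 48 h at up to 100 uM (half-log, 8 points) in 0.5% DMSO.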

Read-out in experiment [2]: flavin-containing dimethylaniline monooxygenases 3 (FMO3), FMO3 (gene 2328)
The experiment can be described thus: LTEA_HepaRG_FMO3: Life Technologies and Expression Analysis (LTEA) Assay for flavin-containing dimethylaniline monooxygenases 3 (FMO3) using HepaRG (AID 2283453). A digest of the protocol:
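Eight-point concentration-response in serum-free HepaRG cultures (top 100 uM, 0.5% DMSO, 48 h). Read-out: FMO3 mRNA level normalized to three endogenous control genes, fitted bidirectionally versus vehicle.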

Read-out in experiment [3]: Cytochrome P450 (CYP1A1), CYP1A1 (gene 1543)
The experiment can be described thus: LTEA_HepaRG_CYP1A1: Life Technologies and Expression Analysis (LTEA) Assay for Cytochrome P450 (CYP1A1) using HepaRG (AID 2283454). The gist of the method: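 CYP1A1 transcript levels measured by Fluidigm qRT-PCR against three housekeeping genes, 48 h after chemical dosing of human HepaRG cells (highest concentration 100 uM, half-log steps, 0.5% DMSO vehicle). Gain or loss of signal fitted relative to DMSO.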

Read-out in experiment [4]: CFLAR gene, CFLAR (gene 8837)
The experiment can be described thus: LTEA_HepaRG_CFLAR: Life Technologies and Expression Analysis (LTEA) Assay for CFLAR gene using HepaRG (AID 2283455). The gist of the method: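 qRT-PCR read-out (Fluidigm/TaqMan) of CFLAR mRNA, normalized to three housekeeping genes, in differentiated human HepaRG cells after 48 h chemical exposure; 8-point half-log series from 100 uM in 0.5% DMSO; bidirectional curve fitting versus DMSO.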

Read-out in experiment [5]: growth arrest and DNA damage 45 (GADD45A), GADD45A (gene 1647)
The experiment can be described thus: LTEA_HepaRG_GADD45A: Life Technologies and Expression Analysis (LTEA) Assay for growth arrest and DNA damage 45 (GADD45A) using HepaRG (AID 2283458). The gist of the method:
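Eight-point concentration-response in HepaRG cells: 48 h chemical exposure, 0.5% DMSO vehicle, top dose 100 uM. Normalized qRT-PCR mRNA readout with bidirectional fitting relative to DMSO.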

Read-out in experiment [6]: Forkhead box O3 (FOXO3), FOXO3 (gene 2309)
The experiment can be described thus: LTEA_HepaRG_FOXO3: Life Technologies and Expression Analysis (LTEA) Assay for Forkhead box O3 (FOXO3) using HepaRG (AID 2283459). The gist of the method: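 qRT-PCR readout of FOXO3 transcript, normalized to three housekeeping genes (ACTB, GAPDH, POLR2A); gain or loss fitted against 0.5% DMSO vehicle. HepaRG cells, 48 h chemical exposure, 8-point half-log series, top 100 uM.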

Read-out in experiment [7]: growth arrest and DNA damage 45 (GADD45B), GADD45B (gene 4616)
The experiment can be described thus: LTEA_HepaRG_GADD45B: Life Technologies and Expression Analysis (LTEA) Assay for growth arrest and DNA damage 45 (GADD45B) using HepaRG (AID 2283461). A digest of the protocol: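 Transcript level quantified by Fluidigm TaqMan qRT-PCR with three housekeeping genes for normalization, analyzed for up- or down-regulation against 0.5% DMSO. HepaRG cultures dosed 48 h at eight half-log concentrations up to 100 uM, duplicates.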

Read-out in experiment [8]: ABC Transporter (ABCC3), ABCC3 (gene 8714)
The experiment can be described thus: LTEA_HepaRG_ABCC3: Life Technologies and Expression Analysis (LTEA) Assay for ABC Transporter (ABCC3) using HepaRG (AID 2283462). The gist of the method:
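Transcript level by TaqMan qRT-PCR, normalised to three housekeeping genes, fitted in both directions relative to vehicle. Chemicals tested in duplicate at eight half-log concentrations up to 100 uM for 48 h on HepaRG cells (0.5% DMSO).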

Read-out in experiment [9]: ABC Transporter (ABCB11), ABCB11 (gene 8647)
The experiment can be described thus: LTEA_HepaRG_ABCB11: Life Technologies and Expression Analysis (LTEA) Assay for ABC Transporter (ABCB11) using HepaRG (AID 2283463). A digest of the protocol: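 HepaRG, 48 h exposure, 8-pt half-log CRC top 100 uM, 0.5% DMSO vehicle, duplicates. Readout: TaqMan qRT-PCR of ABCB11 mRNA, housekeeping-normalized (ACTB/GAPDH/POLR2A). Bidirectional fit vs DMSO baseline.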

Read-out in experiment [10]: Broad substrate specificity ATP-binding cassette transporter ABCG2 (Homo sapiens) (UniProt Q9UNQ0)
The experiment can be described thus: LTEA_HepaRG_ABCG2: Life Technologies and Expression Analysis (LTEA) Assay for ABC Transporter (ABCG2) using HepaRG (AID 2283465). The gist of the method:
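HepaRG, 48 h exposure, 8-pt half-log series from 100 uM, 0.5% DMSO vehicle, duplicates. Readout: ABCG2 transcript by qRT-PCR (Fluidigm array), housekeeping-normalized; bidirectional curve fit relative to DMSO baseline.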

Read-out in experiment [11]: Peroxisomal acyl-coenzyme A oxidase 1 (ACOX1) gene, ACOX1 (gene 51)
The experiment can be described thus: LTEA_HepaRG_ACOX1: Life Technologies and Expression Analysis (LTEA) Assay for Peroxisomal acyl-coenzyme A oxidase 1 (ACOX1) gene using HepaRG (AID 2283467). A digest of the protocol:
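HepaRG, 48 h chemical exposure, 8-pt half-log series from 100 uM top, 0.5% DMSO vehicle, duplicates. Readout: ACOX1 mRNA by Fluidigm qRT-PCR, housekeeping-normalized; bidirectional fit vs DMSO baseline.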

Read-out in experiment [12]: Alkaline Phosphatase, Placental (ALPP) gene, ALPP (gene 250)
The experiment can be described thus: LTEA_HepaRG_ALPP: Life Technologies and Expression Analysis (LTEA) Assay for Alkaline Phosphatase, Placental (ALPP) gene using HepaRG (AID 2283468).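 On AC50: differentiated human HepaRG liver cells in serum-free induction medium.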 A digest of the protocol:
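ALPP transcript level, measured by qRT-PCR and normalized to three housekeeping genes (ACTB, GAPDH, POLR2A), after 48 h dosing of differentiated HepaRG in serum-free induction medium. Top concentration 100 uM with half-log dilutions (8 points, 0.5% DMSO, duplicates); bidirectional fitting relative to DMSO.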

Read-out in experiment [13]: Bcl-2 (BAD) gene, BAD (gene 572)
The experiment can be described thus: LTEA_HepaRG_BAD: Life Technologies and Expression Analysis (LTEA) Assay for Bcl-2 (BAD) gene using HepaRG (AID 2283469). The gist of the method: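 HepaRG, 48 h exposure, 8-pt half-log curve from 100 uM in 0.5% DMSO, duplicates. Readout: TaqMan qRT-PCR for BAD mRNA, housekeeping-normalised (ACTB/GAPDH/POLR2A); gain or loss fitted against DMSO baseline.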

Read-out in experiment [14]: Forkhead box O1 (FOXO1), FOXO1 (gene 2308)
The experiment can be described thus: LTEA_HepaRG_FOXO1: Life Technologies and Expression Analysis (LTEA) Assay for Forkhead box O1 (FOXO1) using HepaRG (AID 2283456). The gist of the method:
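HepaRG, 48 h exposure, 8-pt half-log series from 100 uM in 0.5% DMSO, duplicates; Fluidigm qRT-PCR mRNA, housekeeping-normalised; bidirectional fit vs DMSO baseline.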

Read-out in experiment [15]: ABC Transporter (ABCC2), ABCC2 (gene 1244)
The experiment can be described thus: LTEA_HepaRG_ABCC2: Life Technologies and Expression Analysis (LTEA) Assay for ABC Transporter (ABCC2) using HepaRG (AID 2283464). A digest of the protocol:
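Endpoint is ABCC2 transcript level from qRT-PCR, normalized to three housekeeping genes and fitted bidirectionally relative to DMSO. Human HepaRG cells received test chemical for 48 h at up to 100 uM (8 points, half-log steps, 0.5% DMSO), duplicate wells.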

Read-out in experiment [16]: ATP-citrate lyase (ACLY), ACLY (gene 47)
The experiment can be described thus: LTEA_HepaRG_ACLY: Life Technologies and Expression Analysis (LTEA) Assay for ATP-citrate lyase (ACLY) using HepaRG (AID 2283466). A digest of the protocol:
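qRT-PCR readout of ACLY transcript after 48 h chemical treatment of HepaRG cells; expression normalized to three housekeeping genes. Eight-point half-log series, highest 100 uM, 0.5% DMSO vehicle. Gain or loss fitted against DMSO baseline.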

Read-out in experiment [17]: ABC Transporter (ABCB1), ABCB1 (gene 5243)
The experiment can be described thus: LTEA_HepaRG_ABCB1: Life Technologies and Expression Analysis (LTEA) Assay for ABC Transporter (ABCB1) using HepaRG (AID 2283460). The gist of the method:
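HepaRG, 48 h exposure, 8-pt half-log series from 100 uM, 0.5% DMSO vehicle, duplicates. Readout: ABCB1 transcript by Fluidigm TaqMan qRT-PCR, housekeeping-normalized; bidirectional curve fit vs DMSO baseline.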

Read-out in experiment [18]: catalase (CAT), CAT (gene 847)
The experiment can be described thus: LTEA_HepaRG_CAT: Life Technologies and Expression Analysis (LTEA) Assay for catalase (CAT) using HepaRG (AID 2283452). A digest of the protocol:
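HepaRG cells in serum-free induction medium, 0.5% DMSO vehicle, exposed 48 h in duplicate over 8 half-log concentrations from 100 uM. CAT mRNA measured by qRT-PCR, normalized to ACTB, GAPDH, POLR2A; bidirectional fit versus DMSO.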

The structures appear in SMILES notation. The source made the active and inactive calls. How the source made its calls: active means hit-call score of the fitted dose curve at least 0.9, where 1 is the maximum; inactive means score below 0.9.

In general, AC50 refers to the midpoint of the concentration-response curve, whichever way the signal moves.

Sequence of Broad substrate specificity ATP-binding cassette transporter ABCG2 (Homo sapiens) (Q9UNQ0 whole entry, looked up): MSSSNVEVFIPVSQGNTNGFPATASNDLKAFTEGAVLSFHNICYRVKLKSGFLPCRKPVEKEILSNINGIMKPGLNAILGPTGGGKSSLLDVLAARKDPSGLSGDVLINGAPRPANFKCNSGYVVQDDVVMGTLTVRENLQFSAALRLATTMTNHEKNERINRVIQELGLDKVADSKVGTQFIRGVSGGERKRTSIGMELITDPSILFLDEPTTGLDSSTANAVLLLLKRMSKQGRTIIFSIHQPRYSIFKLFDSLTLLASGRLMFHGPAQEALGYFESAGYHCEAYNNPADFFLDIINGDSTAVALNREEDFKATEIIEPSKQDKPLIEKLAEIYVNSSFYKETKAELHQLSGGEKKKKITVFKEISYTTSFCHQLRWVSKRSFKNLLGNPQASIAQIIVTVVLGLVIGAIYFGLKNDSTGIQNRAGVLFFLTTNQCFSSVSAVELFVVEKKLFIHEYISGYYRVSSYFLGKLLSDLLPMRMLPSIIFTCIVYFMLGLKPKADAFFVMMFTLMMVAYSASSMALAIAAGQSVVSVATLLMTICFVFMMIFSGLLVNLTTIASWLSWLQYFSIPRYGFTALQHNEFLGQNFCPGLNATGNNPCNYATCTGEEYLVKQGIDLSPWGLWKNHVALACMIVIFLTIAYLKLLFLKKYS

For the compound `COc1cc(Cl)c(OC)cc1Cl`, the outcome in experiment [1], in experiment [2], in experiment [4], in experiment [5], in experiment [6] and in experiment [7] was inactive. Further, the result in experiment [8], in experiment [9], in [10], in [11], in experiment [12] and in [13] was inactive. In addition, the concentration at half-maximal activity (AC50) in experiment [3] is 27.9 µM (active).
Take `CCOC(=O)C(C)OC(=O)c1cc(Oc2ccc(C(F)(F)F)cc2Cl)ccc1[N+](=O)[O-]` (stereo unspecified): the compound was classed as inactive in [1], in experiment [2], in experiment [4], in experiment [14], in [6] and in experiment [8]. For the same compound, the outcome in experiment [9], in [12] and in experiment [13] was inactive. The concentration at half-maximal activity (AC50) in experiment [3] was 50 µM (active); in experiment [5], 50 µM (active); in [7], 32.2 µM (active); in [15] it was 21.9 µM (active); in [10] it was 19.2 µM (active); in [16], 50 µM (active). Besides, the AC50 in experiment [11] is 2.11 µM (active).
For the compound `O=C1C2CC=CCC2C(=O)N1SC(Cl)(Cl)Cl` (stereo unspecified), the compound was classed as inactive in experiment [1], in experiment [2], in experiment [4], in [5], in [6] and in experiment [17]. The call in experiment [8], in experiment [15], in experiment [10], in experiment [11] and in [13] was inactive. Besides, the half-maximal activity concentration (AC50) was 38.8 µM (active) in experiment [3], 57.6 µM (active) in [9] and 10.8 µM (active) in [12].
On to `CS(=O)(=O)c1ccc(C(=O)C2C(=O)CCCC2=O)c([N+](=O)[O-])c1`, for which the compound was classed as inactive in experiment [1], in experiment [2], in experiment [4], in [14], in experiment [5] and in experiment [6]. In addition, the outcome in [8], in [9], in experiment [15], in experiment [10], in experiment [16] and in experiment [11] was inactive. The compound was classed as inactive in [12] and in experiment [13]. The concentration at half-maximal activity (AC50) in experiment [3] was 19.1 µM (active).
In the case of `C=C(C)CN(CC)c1c([N+](=O)[O-])cc(C(F)(F)F)cc1[N+](=O)[O-]`, the result in experiment [1], in experiment [2], in experiment [4], in [5], in [6] and in experiment [8] was inactive. Besides, the outcome in [9], in experiment [15], in experiment [10], in experiment [11], in experiment [12] and in [13] was inactive. Besides, the half-maximal activity concentration (AC50) in experiment [3] is 44.4 µM (active).
On to `O=C(O)c1c(Cl)ccc2cc(Cl)cnc12`, for which the outcome in experiment [1], in experiment [18], in [2], in experiment [3], in experiment [4] and in experiment [6] was inactive. Besides, the result in [8], in experiment [9], in experiment [15], in [10], in experiment [16] and in [11] was inactive. In addition, the result in experiment [12] and in [13] was inactive. Moreover, the AC50 in experiment [5] is 0.00381 µM (active).
